Reference: PubChem BioAssay AID1347076 (National Center for Advancing Translational Sciences (NCATS), 2019)
Screen size: about 400,000 compounds; about 13,000 (3.2%) were called active. Where a call stands in place of a potency, no number is given. Inconclusive results (about 18%) are left out. The call rests on the fitted dose curve; in most records, active means well fitted cell-killing curve with a large enough effect; inconclusive means small, poorly fitted or top-dose-only effect, or effect the other way; inactive means flat fitted curve, though single readings scatter. Only a selection was taken, and actives are over-represented in it overall.

Test: qHTS assay for MDR1-selective chemotherapeutics: Primary screen using the drug-selected MDR subline cells KB-V1; further: nearly all actives have a fitted effect of over 60% in size
Details: KB-V1 MDR cells viability, CellTiter-Glo, 72 h; series mostly up to 46.1 µM
In short: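 Cytotoxicity via CellTiter-Glo luminescence after 72 h compound exposure at 37 degrees C. Cells: drug-selected KB-V1 line, DMEM phenol-red free plus 10% FBS. Compounds tested at multiple concentrations; normalized data fitted to concentration-effect curves.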
Potency means the concentration at half of the fitted maximal effect.

Structure (SMILES)	Potency
CCOc1ccc(S(=O)(=O)NCCC(=O)NNC(=O)c2ccc(F)cc2)cc1	inactive
CCOc1ccc(NC(=O)Nc2cc(C)ccc2OC)cc1	14.6 µM (active)
O=C(COc1ccc(S(=O)(=O)N2CCCC2)cc1[N+](=O)[O-])N1CCCCC1	inactive
COc1ccccc1CNC(=O)CCCCn1c(=O)c2ccccc2n(CC(=O)Nc2cc(Cl)ccc2C)c1=O	inactive
O=C(Nc1ccc(Cl)c(C(F)(F)F)c1)C1Cc2c(-c3ccccc3Oc3ccccc3)ccnc2O1 (stereo not drawn)	inactive
CC(C)c1nc2ccc(C(=O)O)cc2[nH]1	inactive
O=C(NCCO)c1cccc(-c2cccc3nccn23)c1	inactive
COc1ccccc1N=Cc1c(O)c2ccccc2oc1=O	inactive
Cc1ccc2nc(N3CCN(C(=O)c4ccco4)CC3)sc2c1	inactive
COc1ccc(CCNC(=O)COC(=O)/C=C/c2cccs2)cc1OC	inactive
COc1ccc(C(=O)O/N=C(\N)Cc2ccc(Cl)cc2Cl)cc1OC	23.1 µM (active)
C=C1C(=O)OC2C1CCC(C)=CCCC1(C)OC21 (stereo not drawn)	inactive
CN1CCN(C(=O)CCc2nc(-c3ccc(Cl)cc3)no2)CC1	inactive
CCN(CC)S(=O)(=O)c1ccc(OC)c(NC(=O)CCc2c(C)noc2C)c1	inactive
CCc1nc2ccc(C(=O)Nc3cc(-c4ccccc4)ccc3OC)cn2c1N(CC)CC(=O)N(C)C	inactive
CN(C)c1nc(N)nc(CSc2ccccn2)n1	inactive
CCNS(=O)(=O)c1ccc(CCC(=O)N2CCN(c3cc(Cl)ccc3C)CC2)cc1	14.6 µM (active)
Cc1ccc(S(=O)(=O)N2CCCCC2)cc1NC(=O)CCNC(=O)c1ccccc1Cl	inactive
CCCS(=O)(=O)NC(=O)C1(C)CCCN(C(=O)c2cccs2)C1 (stereo not drawn)	inactive
O=C(NCc1ccc(F)cc1)c1cc(C2CCCCN2C(=O)c2cccs2)on1 (stereo not drawn)	inactive
CCCCNC(=O)CSc1nc2ccc(NC(=O)CSc3nnc(N)s3)cc2s1	inactive

Structure (SMILES)	Potency
CN(Cc1ccccc1)c1ccc(/C=C/c2ccnc3ccccc23)cc1	inactive
CC(C)Cn1c(=O)c2ccccc2n2c(-c3cccc(Cl)c3)nnc12	inactive
Oc1ccccc1-c1nc(/C=C/c2ccc(F)cc2)no1	inactive
CC(C)(C)c1ccc(S(=O)(=O)NC(=O)C2(C)CCN2C(=O)CC2CC2)cc1 (stereo not drawn)	inactive
O=C(Nc1ccccc1F)c1ccc(Cn2cc(Br)cn2)cc1	inactive
Cc1cccc(-n2ccnc2SCC(=O)Nc2cccc3ccccc23)c1C	inactive
CCOC(=O)c1cnc(SCC(=O)Nc2ccccc2C(=O)OC)nc1N	2.59 µM (active)
O=S(=O)(NCC(c1ccco1)N1CCOCC1)c1cc(F)ccc1F (stereo not drawn)	inactive
CCCNC(=O)C1(C)CCN(Cc2ccc(Cl)c(Cl)c2)C1 (stereo not drawn)	inactive
CCN(CC)S(=O)(=O)c1ccc(N(C)Cc2cccc(OC)c2OC)nc1	6.51 µM (active)
CCNC(=O)C1(C)CCN(Cc2ccc(C(=O)OCC)o2)C1 (stereo not drawn)	inactive
CC(=O)c1cccc(-c2cnc3c(NC=O)cc(-c4ccccc4Oc4ccccc4)cn23)c1	inactive
CC1=C(C(=O)N2CCOCC2)CC(CC(=O)NCc2cccc3ccccc23)C(=O)N1CCC1=CCCCC1 (stereo not drawn)	inactive
O=C(OCC(=O)N1CCCCCC1)c1ccc(Br)c(S(=O)(=O)N2CCOCC2)c1	inactive
Cc1ccc(S(=O)(=O)NC2CCCCCC2)cc1	20.6 µM (active)
Cc1nc(SCC(=O)N2CC(=O)Nc3ccccc32)c2c(C)c(C)sc2n1	inactive
O=C(O)C(c1ccccc1)N1C(=O)/C(=C\c2ccc(-c3cccc(Cl)c3)o2)SC1=S (stereo not drawn)	inactive
Cc1ccc(S(=O)(=O)N2CCN(c3ccccc3)CC2)cc1C	inactive
COc1ccc(CNC(=O)CCCn2nc(C)c([N+](=O)[O-])c2C)cc1	25.9 µM (active)
O=C(NCCS(=O)(=O)N1CCN(c2ccccc2)CC1)c1cc(=O)c2ccccc2o1	inactive
O=[N+]([O-])c1cc(C(F)(F)F)ccc1NN=C1CCCC1	inactive

Structure (SMILES)	Potency
CCNC(=O)C1(C)CCN(C(=O)c2ccccc2)C1 (stereo not drawn)	inactive
Cc1ccccc1-c1nc(SCC(=O)N(C)c2ccccc2)c2c(=O)n(C)c(=O)n(C)c2n1	inactive
COCC1CCCCN1C(=O)c1cc(COc2ccc(C)c(C)c2)on1 (stereo not drawn)	inactive
O=C1NC(=Nc2ccc(Cl)cc2)SC1Cc1cccc(Cl)c1Cl (stereo not drawn)	inactive
CCc1nc2c(OCCOc3ccccc3)cccn2c1N(C=O)Cc1ccc(OC)cc1	inactive
CC(=O)NCCC(=O)Nc1cc(S(=O)(=O)N2CCOCC2)ccc1N1CCOCC1	inactive
Cc1ccc(/C=N/NC(=O)COc2ccccc2-c2ccccc2)cc1	1.03 µM (active)
O=C(CN1CCN(c2nc(-c3ccccc3)cs2)CC1)NCc1ccc2c(c1)OCO2	inactive
CN(NC(=O)c1ccccc1)c1nc2ccccc2nc1C(F)(F)F	4.61 µM (active)
C=CCn1c(CCc2ccc(OC(C)C)cc2)n[nH]c1=S	inactive
CCc1ccc(-c2cc(C(=O)NCc3ccco3)c3ccccc3n2)s1	inactive
O=C(NCc1ccco1)c1cc2sccc2n1Cc1ccc(F)cc1	16.4 µM (active)
O=C(Nc1cccc2ccccc12)c1[nH]c(-c2ccccc2)c2c1C(=O)N(C1CC1)C2=O	inactive
O=C(CSc1nc2ccccc2o1)N1CCN(c2ccccc2)CC1	inactive
O=C(c1cc(=O)c2ccccc2o1)N1CCN(c2ccccc2)CC1	inactive
O=C(CSc1ccccc1)Nc1cccc(S(=O)(=O)N2CCCCC2)c1	inactive
CSc1ccc(S(=O)(=O)N2CCC(C(=O)NCCc3ccccc3)CC2)cc1	inactive
O=C(O)C1CCCCC1C(=O)Nc1ccc(Cl)cc1 (stereo not drawn)	inactive
COc1ccc(Nc2cc(C)nc(-n3nc(C)cc3C)n2)cc1	0.231 µM (active)
CCOC(=O)C1(S(=O)(=O)c2ccc(Cl)cc2)CCN(Cc2ccccc2)CC1	20.6 µM (active)
O=C(NCc1ccccc1)C(c1ccc(F)cc1)N1CCN(C(=O)C2CCCO2)CC1 (stereo not drawn)	inactive
